The text below walks through data of ChEMBL document CHEMBL4513216, “Probing the Open Global Health Chemical Diversity Library for Multistage-Active Starting Points for Next-Generation Antimalarials” (ACS Infect Dis, 2020).

The whole screen tested about 65,000 compounds, of which about 2,100 (3.2%) showed an effect of 50% or more. The median lay at about -52%. The sample holds strong results, similar compounds and a random draw of the others, so the mix is not that of the screen.

The experiment deals with Plasmodium falciparum. As to the kind of experiment: Screen against P. falciparum Asexual Blood Stage (ABS), at 5uM. The class given is functional, Dd2. As to conditions: tested at 5 uM.
For the compound `Cc1nc(N)ncc1C(=O)N1CCCC(CCc2ccc(F)cc2)C1` (centres undefined), the INHIBITION was 38%. Turning to `CCN1CCCC(NC(=O)c2ccc(C)[nH]c2=O)C1` (centres undefined), the INHIBITION is listed as -166%. The same measure for `CN1CCC(c2cccc(Cc3ccc(C(F)(F)F)cc3)n2)CC1`: 52.5%; for `C[C@@H](N)C(=O)N1CC2(CCNCC2)c2cc(Cl)ccc21`: 48.2%. `COCCN1C[C@@H]2CC[C@H]1CN(C(=O)c1ccc(Cl)cc1)C2`: the INHIBITION is given as -61.5%.

Turning to `Fc1cccc(-n2cc(CN3CCCCC3CCn3ccnc3)cn2)c1` (centres undefined), the INHIBITION stood at 68.9%. The value for `CC(C)Oc1ccc(CNC(=O)NCc2ccncc2)cc1F` was -9.03%; that for `Cn1ccnc1CN1CCN(CCOc2cccc(C#N)c2)CC1` was -53.6%; that for `O=C(Nc1cccc2c1CCCC2)c1cccnc1N1CCCNCC1` was 53.6%. For the compound `Cc1oc(-c2ccccc2)nc1CN1CCC(c2ccnn2C)CC1`, the INHIBITION is recorded as -18.9%. The same measure for `COc1cccc(CN2C[C@H]3CCNCC[C@H]3S2(=O)=O)c1`: 17.1%. Turning to `CC1CCC(NC(=O)c2nn(C)cc2Br)CC1` (centres undefined), the INHIBITION is on record as -46.7%. On to `CN1[C@@H]2CC[C@H]1CN(C(=O)c1nnc3n1CCCCC3)CC2`, for which the INHIBITION was determined as -58.6%.

Take `CCn1cncc1CNC(=O)c1ccc(C2CCCN2C(=O)COC)s1` (centres undefined): the INHIBITION is on record as -32.8%. In the case of `COCCN1C[C@@H]2[C@@H](OC)CCN(Cc3ccco3)[C@@H]2C1`, the INHIBITION is on record as -1.85%.

For `CN(C(=O)c1ccc(S(=O)(=O)NC(C)(C)C)cc1)C1(C#N)CCC1`, the INHIBITION was 5.67%. For the compound `O=C(N[C@@H]1CCNC[C@H]1O)c1ccccc1OC(F)(F)C(F)F`, the INHIBITION is reported as -173%. Regarding `Cc1ccc(CC(=O)NCC(O)c2cccc(C(F)(F)F)c2)cn1` (centres undefined), the INHIBITION is listed as -58.1%. On to `Cc1cc(C)n(CC2CN(CCOc3ccc(C#N)cc3)CCO2)n1` (centres undefined), for which the INHIBITION is listed as -114%. The value for `CN1C[C@H](c2ccccc2)[C@H]2CN(C(=O)Cc3cccc(O)c3)CC[C@H]21` was 48.1%; that for `O=C(Nc1ccc2c(c1)C(=O)NC2=O)c1cccs1` was -80.7%. As for `COc1cc(CNCc2c(C(C)C)nn(C)c2N(C)C)ccn1`, the INHIBITION was -67.4%. Take `CN1CCN(CCCNS(=O)(=O)Cc2ccccc2F)CC1`: the INHIBITION is on record as 18.6%. The value for `c1cc(CNCc2cccc3c2OCCCO3)cc(Cn2cncn2)c1` was 48.9%; that for `CCOc1ncnc2c1CCN(C(=O)NCc1cccnc1)CC2` was -58.1%; that for `CN(C)CC(C)(C)CN1CCC(c2ccnc(-c3cccc(O)c3)c2)C1` (centres undefined) was 69.5%. For `O=C1CCCC2=Nc3nonc3NC(c3cc(Cl)ccc3F)C12` (centres undefined), the INHIBITION is recorded as -54%.

`OC(CNc1ncnc2c1CCNCC2)C(F)(F)F` (centres undefined): the INHIBITION was -178%. Take `CCOc1nnc(CN(CC)CC(=O)Nc2c(F)cccc2F)s1`: the INHIBITION is recorded as -13.5%.

For `Cc1ccc(N2CCC3(CN(Cc4ccncc4)CCC3(F)F)C2)nn1` (centres undefined), the INHIBITION is on record as -5.89%. Regarding `Clc1cccc(C[C@@H]2NCCC[C@@H]2Nc2ccccc2)c1`, the INHIBITION worked out at 88.7%.

As to `O=C(O)[C@@H]1CN(C(=O)c2ccc3[nH]nnc3c2)C[C@H]1c1ccccc1`, the INHIBITION is -123%. Regarding `Cc1csc(CCCNc2ccc(S(N)(=O)=O)cc2C#N)n1`, the INHIBITION was -9.07%.

Take `CCc1ccccc1N1CC(c2nnc(N)s2)CC1=O` (centres undefined): the INHIBITION is -94.9%.

Regarding `C/N=C1/c2cc3cc(OC)ccc3n2CCN1Cc1ccccc1`, the INHIBITION is reported as 25.3%. The same measure for `Cc1noc(C(C)C)c1C(=O)NCC1CCN(c2ccccc2)C1` (centres undefined): 35.6%; for `CN(CCC#N)C(=O)Cn1nnnc1C(C)(C)C`: -112%; for `c1ccc(CN2CCc3c(COCC4CC4)cncc3C2)nc1`: 59.3%. The same measure for `Cc1nc(C)n(CC2CCCN2Cc2nc(N)c3ccccc3n2)n1` (centres undefined): -98.4%. For `CC(C)c1noc(CN2CCN(C(=O)c3cccnc3O)CC2)n1`, the INHIBITION is recorded as -63.3%. The value for `c1ncc(-c2ccc(C3CNCCO3)nc2)cn1` (centres undefined) was -94.8%; that for `COC(=O)NCC(=O)NCC1(c2c(F)cccc2F)CCCC1` was 69.7%. On to `CNC(=O)c1cccnc1N1CCC(Oc2ccc(F)cc2)CC1`, for which the INHIBITION is recorded as -88.2%. Regarding `O=C1c2cc(Br)cc(Br)c2OCC1(CN1CCCC1)CN1CCCC1`, the INHIBITION is -65.9%.

As to `Clc1cccc(-n2cnnn2)c1N1CCCCC1`, the INHIBITION is recorded as -48.1%. With `CCN(CC)Cc1ccc(C(=O)NC2CCc3cc(Br)ccc32)o1` (centres undefined), the INHIBITION is given as 47.7%. Regarding `CCN(CC)S(=O)(=O)N1CC[C@H](c2ccccc2)[C@H]2NCCCC[C@H]21`, the INHIBITION is reported as 57.7%.

As to `COCC(=O)N1CCC2(CC1)COc1ccccc1S(=O)(=O)N(C)C2`, the INHIBITION is on record as -129%. Take `COCCCNC(=O)CN1CCOC(c2ccccc2)C1` (centres undefined): the INHIBITION is given as -41.4%. For `CN(C)[C@H]1CCN(c2ccnc(C(=O)NCc3ccco3)c2)C1`, the INHIBITION was -95.2%. The same measure for `CCC(N)C(=O)N1CCC(OCc2ccc(Cl)c(Cl)c2)CC1` (centres undefined): 65.5%. The same measure for `Cc1nc(CN2CCCN(CCOc3ccc(C#N)cc3)CC2)no1`: -71.7%. For `CCCn1ccnc1CN1CCc2[nH]cnc2C1Cc1ccccc1` (centres undefined), the INHIBITION was determined as 66.5%. As to `Cc1ccc(CN2CC[C@@H]3OCCN(Cc4ccncc4)[C@H]3CC2)s1`, the INHIBITION came out at 34.9%. The value for `CC(C#N)CSc1ccccc1NCC(=O)NC1CCCCC1` (centres undefined) was -56.9%; that for `CCC[C@H]1CN(S(=O)(=O)c2cc(C)ccc2C)C[C@@H]1N` was 68.6%. As for `N#CC1(NC(=O)c2ccc(F)c(Br)c2)CCSC1` (centres undefined), the INHIBITION was -155%. In the case of `CN1C(=O)CC(c2ccccc2)C12CCN(CC1CC1)CC2` (centres undefined), the INHIBITION is listed as 16.7%. Consider `O=C1N(Cc2cccc(F)c2)CCC12CCN(c1ccccn1)CC2`, for which the INHIBITION was found to be 50.6%.

In the case of `CC1CCCN(Cc2ccc(C(N)=O)cc2)C1` (centres undefined), the INHIBITION was -118%.

For the compound `CC(C)N1[C@H](Cn2cccn2)C[C@@H]2CN(Cc3ccoc3)CC[C@@H]21`, the INHIBITION is listed as 40.6%. On to `Cc1noc(NC(=O)c2cccc(Br)c2)n1`, for which the INHIBITION is -81.9%.

In the case of `CC(=O)N1CCC(n2ccc(-c3cnc(NCC(C)C)nc3)n2)CC1`, the INHIBITION was -32.2%.

Take `CCO[C@H]1C[C@@H](O)C12CCN(C1Cc3ccccc3C1)CC2`: the INHIBITION is -26.8%. As to `COCCN(C)C(=O)c1nc2c(s1)CCCN2c1ccc(C)nn1`, the INHIBITION is -53.3%. As for `Cc1nc(CN2CC[C@@H]3[C@@H](CCC(=O)N3CCc3c[nH]cn3)C2)co1`, the INHIBITION was -58.8%.

For `CC(C)NC(=O)C1CCN(C(C)C(=O)N2CCc3sccc3C2)CC1` (centres undefined), the INHIBITION is listed as -14.7%. As to `COc1ccccc1COCC(O)CN(C)Cc1cccc(Cl)c1` (centres undefined), the INHIBITION is on record as -93.4%.

In the case of `CNc1cc2c(nn1)CCN(C(=O)c1cc(C)n(C3CC3)c1C)C2`, the INHIBITION was -66.6%.

For the compound `O=C1CC[C@H]2CN(Cc3cccnc3)CC[C@H]2N1CCc1c[nH]cn1`, the INHIBITION is reported as -154%. For `CCOCC1CCN(C(=O)Nc2ccc3c(c2)CCCN3C)C1` (centres undefined), the INHIBITION was 58.9%. For `O=C(c1cc[nH]n1)N1CCc2onc(COc3cccnc3)c2C1`, the INHIBITION is -33.4%. The same measure for `CN(C)S(=O)(=O)N1CC[C@]2(O)CCN(CCc3cccc(F)c3)C[C@@H]2C1`: 53.4%; for `O=C(c1cc(C2CC2)no1)N1C[C@@H]2CC[C@H]1CN(Cc1ccccn1)C2`: 9.2%. On to `Cc1nccn1CCCn1cncc1-c1ccc2c(c1)CCCN2C`, for which the INHIBITION stood at -15.5%. The same measure for `O=C1CNc2ncnc(N3CCN(Cc4cccc(F)c4)CC3)c2N1`: -56.6%; for `Cc1nc(CN2CCN(C(=O)NC(C)c3cccnc3)CC2)cs1` (centres undefined): 56.3%; for `CCOc1ccc(OCC)c(NCc2cc(C)on2)c1`: -105%.

As to `Cn1cc(CN2CCCC23CCN(c2nc4ccccc4s2)CC3)cn1`, the INHIBITION amounted to 51.7%.

For `O=C1CC(CNc2cncc(Br)c2)c2ccccc2N1` (centres undefined), the INHIBITION is reported as 12.2%.

As for `CCc1ccc(S(=O)(=O)NCC2CCN(c3cnccn3)CC2)s1`, the INHIBITION is listed as -103%. `O=C(c1cnco1)N1CCC(Cc2cnc3ccccc3c2)CC1`: the INHIBITION is listed as -56.6%. With `Cc1ccc(CNC(=O)Cn2nc(-c3ccc(F)cc3)oc2=O)cc1F`, the INHIBITION amounted to 55.6%. Turning to `Cc1nccn1-c1cccc(C2CCCN(C3CCCC3)C2)n1` (centres undefined), the INHIBITION is on record as 1.22%. `COc1ccc(C[C@H]2CN(C3CCOCC3)CC[C@@H]2OCC2CC2)cc1`: the INHIBITION is 60.9%. With `Fc1ccc(CN2CCCC2Cn2cncn2)c2ncccc12` (centres undefined), the INHIBITION is 13.9%. For the compound `CC(C)NC(=O)[C@H]1C[C@H]2OCC[C@H]2N(Cc2ccc3ccccc3n2)C1`, the INHIBITION was determined as 3.39%. With `CN1CCOC(CNCc2ccc(OCc3ccccn3)cc2)C1` (centres undefined), the INHIBITION is -15.8%.

In the case of `CCc1nnc2n1CCN(CC(O)c1ccc3c(c1)OCCO3)C2` (centres undefined), the INHIBITION worked out at 66.3%.

As to `c1cnn(CC2CCCN2Cc2cn3ccsc3n2)c1` (centres undefined), the INHIBITION came out at 64.9%.

Turning to `O=C(C1CC1)N1CC2(CCNCC2)c2cc(F)ccc21`, the INHIBITION was 13.7%. The same measure for `Cc1ccc(C(=O)N2CC3(CCNCC3)c3cc(Cl)ccc32)cn1`: 37.8%; for `O=C(O)Cn1nc(C2CC2)c2c(-c3cccs3)ccnc21`: -7.45%; for `COc1ccc(C(=O)CCC(=O)NCc2c(C)noc2C)cc1F`: -164%. `CC(c1ccc(Cl)cc1)N1CCN(CCS(C)(=O)=O)CC1` (centres undefined): the INHIBITION is -38.8%.

On to `CCOCC(=O)NCC(Cc1cccc(F)c1)N1CCCCC1=O` (centres undefined), for which the INHIBITION is -88%.

Turning to `CCC(C)n1c(SCC(=O)N2CCOCC2)nc2cc(C)[nH]c2c1=O` (centres undefined), the INHIBITION came out at -77%. The same measure for `CN(Cc1cccnc1)[C@@H]1CN(c2ccccn2)[C@@H]2CCCO[C@H]12`: -39.4%; for `COCCN1CCN(Cc2c(C)noc2C)Cc2cccnc21`: -19.1%. The value for `Clc1cc(CN2CCCC2Cn2cncn2)c2ncccc2c1` (centres undefined) was 2.88%. With `CN(Cc1ccco1)[C@@H]1CN(Cc2ccncc2)C[C@@H]2CCCO[C@@H]21`, the INHIBITION is reported as 9.86%. Turning to `CCOc1ccc(Cl)cc1C(C(=O)O)N1CCCC1` (centres undefined), the INHIBITION is 2.39%.

`Cn1ncc2c(N[C@H]3CCCC[C@@H]3O)nc(C(C)(C)C)nc21`: the INHIBITION is recorded as -65.3%. The same measure for `Cc1c(C)n(CC(O)CN2CCOCC2)c2c(Cl)cccc12` (centres undefined): -15.7%; for `COc1ccnc(N2CCC(OCCN3CCCCC3)C2)n1` (centres undefined): 51.2%; for `CC(C)NCC1(COc2ccccc2)C[C@@H](O)[C@@H](O)C1` (some centres undefined): 60.4%. In the case of `Cc1cc(NCc2cc3n(n2)CCCN(C(=O)C2CCC2)C3)nc(N)n1`, the INHIBITION is -79.3%. The value for `Cn1cc(CN2C[C@H](N3CCOCC3)[C@@H]3OCCC[C@@H]32)cn1` was -93.3%; that for `Cc1cccc2cc(CO)c(N3Cc4cnc(C(C)(C)C)nc4C3)nc12` was 66.5%.
